Source: PubChem
Many of the other results were omitted from the sample, so hits are more common in it than they were.
U2OS ROS induce: cancer cell ROS induction | ROS induction (% of piperlongumine), % at 10 µM | actives 2% (n = 46,000) | U2OS ROS induction, H2DCF-DA fluorescence; in the data active = ROS induction above about 79%, passing the limit was not always enough;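 note: 0% = DMSO vehicle median and 100% = reference compound median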
YB-1 expr inh: YB-1 expression inhibition; U2OS, qRT-PCR YB-1 vs CDIP delta delta Cp, 16 h; stronger effect = higher value; zero = DMSO, each unit about twofold; delta delta Cp (YB-1 minus CDIP) (concentration not given with the values); actives 0.37% (n = 30,000); AID 434959;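 active = delta delta Cp rounded down to an integer at or above 3, about 3 SD of DMSO wells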;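 note: higher means less YB-1 transcript or more CDIP transcript relative to DMSO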
NOMO-1 viab: STK33 inhibitor candidate reducing NOMO-1 cell viability; NOMO-1 AML viability, CellTiter-Glo luminescence, 72 h; inhibition, % (test concentration not listed); actives 7.5% (n = 37,000); AID 2330; in the data active = inhibition above about 80%
PD-1 reversal: activators reversing PD-1 mediated T-cell inhibition. primary human CD4 T cells, PD-L1 beads, CellTiter-Glo 96 h. activation, % (no concentration beside the values). 29,000 tested, under 10 active. AID 2316; call rule not given here;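 note: 0% = median vehicle wells and 100% = positive control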
The depositor's hits bear a star; nt = no result shown.

SMILES | U2OS ROS induce | YB-1 expr inh | NOMO-1 viab | PD-1 reversal
Cc1nc(CSc2ncnc3sc(C)c(C)c23)cs1 | nt | nt | -23 | nt
CN(C1CCCCC1)S(=O)(=O)c1cc(Cl)ccc1Cl | 0 | 0.23 | 6 | 0
C[C@H](CO)N1C[C@H](C)[C@@H](CN(C)Cc2ccc(-c3ccccc3)cc2)Oc2c(NC(=O)c3ccc(-c4nccs4)cc3)cccc2C1=O | 56 | -0.12 | 87* | -4
C[C@H]1CN([C@@H](C)CO)C(=O)c2cccc(NC(=O)Nc3ccc4c(c3)OCO4)c2O[C@@H]1CN(C)C(=O)Nc1ccc2c(c1)OCO2 | -4 | -0.33 | 41 | -1
C[C@@H]1CN([C@H](C)CO)C(=O)Cc2cc(NS(=O)(=O)c3cn(C)cn3)ccc2O[C@@H]1CN(C)Cc1ccc(Oc2ccccc2)cc1 | 80* | -0.26 | 15 | -1
C[C@@H]1CN([C@@H](C)CO)C(=O)c2cccc(NS(=O)(=O)c3ccc(F)cc3)c2O[C@H]1CN(C)Cc1ccc(Oc2ccccc2)cc1 | 31 | 0.61 | 31 | nt
C[C@H](CO)N1C[C@H](C)[C@H](CN(C)Cc2ccc(Oc3ccccc3)cc2)Oc2c(NC(=O)C3CCCCC3)cccc2C1=O | 26 | 0.73 | 109* | -2
CCCCCCCC(O)C(O)C1CC(OC)=CC(=O)O1 (configuration not stated) | -6 | -0.04 | 5 | 0
C[C@@H]1CN([C@@H](C)CO)C(=O)c2cccc(NC(=O)Nc3ccc(F)cc3)c2O[C@H]1CN(C)Cc1ccc(C(=O)O)cc1 | -7 | 0.62 | 18 | nt
Cc1nc2ccccn2c1-c1ccnc(SCC(=O)Nc2ccc(C(C)C)cc2)n1 | 1 | nt | nt | nt
CCC1SC2=NCN(c3ccccc3)CN2C1=O (configuration not stated) | 24 | 0.091 | 101* | 1
C[C@@H]1CN([C@H](C)CO)C(=O)c2cccc(NC(=O)Nc3ccc4c(c3)OCO4)c2O[C@H]1CN(C)Cc1ccc(-c2ccccc2)cc1 | 0 | 0.00089 | 91* | -3
C[C@H]1CN([C@@H](C)CO)C(=O)c2cccc(NC(=O)c3ccc(-c4nccs4)cc3)c2O[C@H]1CN(C)Cc1ccc(Oc2ccccc2)cc1 | 38 | 0.19 | 64 | -2
CCn1c(SCC(=O)Nc2cccc(OC)c2)nnc1-c1cccc(C)c1 | 7 | nt | -6 | 0
C[C@H](CO)N1C[C@H](C)[C@H](CN(C)Cc2ccc(Oc3ccccc3)cc2)Oc2c(NS(=O)(=O)c3ccc(F)cc3)cccc2C1=O | 70 | 0.02 | 84* | -4
C[C@@H]1CN([C@@H](C)CO)C(=O)c2cccc(NS(=O)(=O)c3ccc(Cl)cc3)c2O[C@H]1CN(C)Cc1ccc(C(=O)Nc2ccccc2N)cc1 | 8 | -0.32 | 48 | 0
C[C@H](CO)N1C[C@H](C)[C@H](CN(C)Cc2ccc(C(=O)Nc3ccccc3N)cc2)Oc2c(NC(=O)C3CCCCC3)cccc2C1=O | 18 | 0.059 | 127* | -2
COc1ccc(CN(C)C[C@H]2Oc3ccc(NC(=O)C4CC4)cc3CC(=O)N([C@@H](C)CO)C[C@@H]2C)cc1 | 5 | -0.19 | 31 | nt
C[C@H](CO)N1C[C@H](C)[C@H](CN(C)C(=O)Nc2ccc3c(c2)OCO3)Oc2ccc(NC(=O)Nc3cccc4ccccc34)cc2C1=O | 79* | 0.1 | 9 | -3
CCn1c2ccccc2c2cc(NS(=O)(=O)c3ccccc3)ccc21 | 2 | 0.045 | 136* | -1
C/C=C/C=C/C(=O)c1cc(C)c(O)c(C)c1O | 102* | -0.44 | 61 | -8
C[C@@H]1CN([C@H](C)CO)C(=O)c2cc(NC(=O)Nc3ccc4c(c3)OCO4)ccc2O[C@H]1CN(C)Cc1ccc(C(F)(F)F)cc1 | 119* | -0.32 | 38 | -1
CC1C(=O)C(=O)[C@@H]2O[C@@H]2C1=O (some centres not stated) | -12 | -1.9 | 96* | 0
C[C@H]1CN([C@@H](C)CO)C(=O)c2cc(NC(=O)NC3CCCCC3)ccc2O[C@@H]1CN(C)Cc1ccc(-c2ccccc2)cc1 | 137* | -0.71 | 38 | -1
COC(=O)CCN(C(=O)c1ccc(OC(C)=O)cc1)c1ccccn1 | nt | nt | 104* | nt
CCOC(=O)Nc1cc(=O)c2ccccc2o1 | 23 | 0.056 | 119* | 3
C[C@H]1CN([C@@H](C)CO)C(=O)c2cccc(NC(=O)Nc3ccc(F)cc3)c2O[C@H]1CN(C)Cc1ccc(C(=O)O)cc1 | -8 | 0.19 | 19 | 2
COc1ccc(NC(=O)CSc2nnc(N)n2-c2ccccc2)cc1 | nt | nt | 2 | nt
